LDHA block: LDHA (human) enzyme inhibition. P00338. purified LDHA, NADH/diaphorase-resazurin fluorescence; hits give low values. activity change, % (values are at about 110 or 230 µM). hit rate 0.15% among 480,000. AID 1347041; in the data active means activity change below about -30%; inconclusive means mostly about -25% to -30%;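 further: plate controls were DMSO wells for no effect and wells without enzyme for full effect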
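Human LDH5 at 2 nM final in Tris HCl pH 7.4 with 0.06 mM NADH and 0.2 mM pyruvate, reacted 5 minutes at room temperature. Remaining NADH coupled via diaphorase/resazurin; resorufin fluorescence read at 0 and 20 minutes, normalized to enzyme-free and DMSO wells.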
A549 viability: counter-screen for Nrf2 inhibitors: cytotoxicity in A549 cells; A549 ARE-Fluc cells, CellTiter-Fluor viability, 18-24 h; Potency, µM (highest dose often 46 µM), for inactives: at the top dose activity change, negative = cytotoxicity, usual class: inhibitors; hit rate 0.16% among 390,000; AID 504648; further: potency means the concentration at half of the fitted maximal effect; on the % scale 0 is the no-effect control and ±100 the full control effect
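A549 ARE-Fluc cells in 5% FBS OPTI-MEM, 5000 cells/well, rested 2 h then exposed to compounds in concentration-response for 18-24 h at 37 °C. Viability by CellTiter-Fluor fluorescence (Ex 405/Em 525) after 30 min; luciferase luminescence (BugLite, 15 min, RT) read afterwards.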
Nrf2 block: Nrf2 pathway inhibition; A549 ARE-Fluc reporter, luciferase luminescence, 18-24 h; Potency, µM (top dose mostly 46 µM), inactives show top-dose activity change, negative = inhibition, actives largely listed as inhibitors; hit rate 2.1% among 360,000; further: potency means the concentration at half of the fitted maximal effect; on the % scale 0 is the no-effect control and ±100 the full control effect; nearly all actives have a fitted effect of over 60% in size
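Two sequential reads on A549 ARE_Fluc cells exposed to compound for 18-24 h: a CellTiter-Fluor fluorescence read for viability, then a luciferase luminescence read for Nrf2/ARE activity.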
12-LOX inh: inhibitors of human 12S-lipoxygenase ALOX12; hit rate 1.1% among 580,000; purified 12hLO, xylenol orange hydroperoxide absorbance; AID 1671190; Potency, µM (highest dose often 108 µM), for inactives: top-dose activity change, negative = inhibition, hits mostly inhibitors; P18054; further: potency means the concentration at half of the fitted maximal effect; on the % scale 0 is the no-effect control and ±100 the full control effect
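Purified human 12hLO (150 nM final) in 25 mM Hepes, 0.01% Triton X-100, pH 7.0 was preincubated 15 min at room temperature with compound. Then 40 uM arachidonic acid was added, 30 min. Hydroperoxide was read by Fe-XO absorbance ratio 573/405 nm.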
Nrf2 ARE act: activators of Nrf2 (ARE) signaling; AREc32 ARE-luciferase reporter (MCF7-derived line), luminescence, 24 h; Potency, µM (top dose mostly 46.1 µM), without a hit: top-dose activation, hits mostly activators; hit rate 0.31% among 410,000; further: potency means the concentration at half of the fitted maximal effect; % of control where 0% means no effect; nearly all actives have a fitted effect of over 65% in size
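Reporter line AREc32 (ARE-Fluc), seeded overnight in OPTI-MEM with 5% FBS; compound pin-transferred, 24 hr at 37 deg C, 5% CO2; luminescent read-out.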
mIDH1 inhibitor: human IDH1 R132H inhibition; IDH1-R132H enzyme, NADPH consumption, diaphorase/resazurin fluorescence; Potency, µM (highest dose often 76.6 µM), inactives show at the top dose activity change, negative = inhibition, usual class: inhibitors; hit rate 0.093% among 390,000; further: potency means the concentration at half of the fitted maximal effect; on the % scale 0 is the no-effect control and ±100 the full control effect; nearly all actives have a fitted effect of over 65% in size
Target sequence (O75874 whole entry R132H, stated change not applied): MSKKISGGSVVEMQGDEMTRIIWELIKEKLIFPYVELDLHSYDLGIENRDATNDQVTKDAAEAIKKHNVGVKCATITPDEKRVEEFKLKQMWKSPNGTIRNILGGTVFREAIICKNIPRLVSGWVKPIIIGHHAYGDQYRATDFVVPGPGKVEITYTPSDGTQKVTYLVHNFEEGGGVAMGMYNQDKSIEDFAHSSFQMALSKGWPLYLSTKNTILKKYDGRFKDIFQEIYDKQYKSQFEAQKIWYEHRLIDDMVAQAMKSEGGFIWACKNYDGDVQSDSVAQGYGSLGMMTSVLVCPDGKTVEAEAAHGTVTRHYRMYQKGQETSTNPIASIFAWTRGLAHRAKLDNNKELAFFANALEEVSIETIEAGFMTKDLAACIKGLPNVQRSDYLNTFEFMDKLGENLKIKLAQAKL
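IDH1-R132H (0.5 ug/mL dispensed) in pH 7.5 Tris buffer was preincubated 30 min with compound, then given a substrate mix of 0.016 mM NADPH and 2 mM alpha-KG for 80 min at room temperature; remaining NADPH was read by diaphorase/resazurin fluorescence.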
The depositor's hits bear a star; u = inconclusive; x = not tested or not shown; ! = not active in a repeat; [ ] = dose if it differs, or a comment. Sampled rows, rich in hits. Any-hit rate of the full collection: about 2.7%. Unless noted, the call rests on the fitted dose curve; in most records, active means well fitted curve in the direction sought with a large enough effect; inconclusive means small, poorly fitted or top-dose-only effect, or another doubt; inactive means no such curve, though single readings can be large; an effect the other way counts as inactive or inconclusive.

SMILES	LDHA block	A549 viability	Nrf2 block	12-LOX inh	Nrf2 ARE act	mIDH1 inhibitor
CC(C)OC(=O)/C(C#N)=C/c1c[nH]c2ccccc12	-32.5*!	3.2%	4.0%	u	10.7%	7.4%
NCc1cccc(OC(F)F)c1	-4.7	x	x	3.0%	x	x
CCOC(=O)c1ccc(NC(=O)CSc2ccc(-c3ccccn3)nn2)cc1	1.9	-15.7%	20.6µM*	0.0%	8.5%	-4.9%
Oc1ccc(Nc2nc(-c3ccccc3F)nc3ccccc23)cc1	-0.5	-13.3%	-23.3%	17.8µM*!	-1.0%	0.0%
CCCCN(CC)S(=O)(=O)c1ccc(C(=O)Nc2ccc(Cl)c3ncsc23)cc1	-2.9	x	x	-20.1%	x	x
Clc1cccc(N2CCN(c3ncnc4nc[nH]c34)CC2)c1	13.1	-1.8%	-18.6%	24.3%	0.2%	8.3%
CC(C)CN(C(=O)COC(=O)C1CC1)c1c(N)n(Cc2ccccc2)c(=O)[nH]c1=O	-6.0	-12.0%	20.4%	-16.7%	-0.2%	3.4%
COC(=O)c1cc(NC(=O)c2ccc(Cn3cc(Cl)cn3)o2)cc(C(=O)OC)c1	-4.7	u	20.6µM*	-24.4%	0.2%	7.3%
O=C(c1ccc(Cl)cc1)c1oc2ccccc2c1CS(=O)c1ccc(Cl)cc1 (stereo not drawn)	-6.8	-4.3%	u	4.47µM*	2.2%	1.2%
CC(C)CC(NC(N)=O)C(=O)Nc1ccc2c(c1)CCC2 (stereo not drawn)	3.9	x	x	-7.3%	x	x
CC(=O)N1N=C(c2ccsc2)CC1c1ccc2nccnc2c1 (stereo not drawn)	-4.9	x	x	u	x	x
COc1ccc(C(=O)/C=C/c2ccc(OC)c(Cn3nnc4ccccc43)c2)cc1	-4.4	u	20.6µM*	-3.8%	12.7%[9.22 µM]	4.1%
CCN(Cc1ccccc1)C(=O)c1cccc(S(=O)(=O)N2CCN(c3ccc(F)cc3)CC2)c1	-6.7	-16.2%	14.6µM*	3.4%	0.0%	0.1%
C[C@H]1CN([C@@H](C)CO)C(=O)c2cc(C#CCC3CCCC3)cnc2O[C@@H]1CN(C)C(=O)CC1CC1	4.0	x	x	44.7µM*	0.0%	-4.1%
Oc1ccc(Br)cc1-c1cc(-c2ccco2)[nH]n1	1.4	2.7%	x	u	3.55µM*	-0.7%
COC(=O)c1ccc(COC(=O)c2ccccc2C(=O)c2ccc(Cl)cc2)cc1	-4.4	x	x	-0.1%	x	x
Cc1cc(-c2ccc(C)c(S(=O)(=O)N3CCC(C)CC3)c2)on1	-1.8	12.7%	u	u	-0.8%	-0.9%
CCOc1ccccc1CN1CCC2(CC1)CC1C(=O)N(CC)C(=O)N1C2 (stereo not drawn)	x	x	x	26.1%	x	x
Cn1c(=O)n(C)c2cc([N+](=O)[O-])c(N3CCN(C(=O)c4ccccc4Br)CC3)cc21	-11.7	u	18.4µM*	-10.2%	3.5%	-4.7%
CS(=O)(=O)CCC(C(=O)NC1CCN(Cc2ccccc2)CC1)N1Cc2ccccc2C1=O (stereo not drawn)	4.4	x	x	-24.5%	x	x
O=C(CCNc1cccc(F)c1)c1cccc([N+](=O)[O-])c1	1.9	5.1%	0.5%	-4.0%	u	1.7%
COCCNc1c2c(nc3ccccc13)CCC2	-1.2	0.7%	2.9%	-2.1%	-0.6%	18.0%
CCN(CC)C(=S)SC/C(=N/Nc1ccc(Br)cc1)c1ccccc1	31.5	x	x	7.94µM*	x	x
Cc1ccc2nc(NC(=O)C3CCN(S(=O)(=O)c4cc([N+](=O)[O-])ccc4Cl)CC3)sc2c1	-1.3	u	u	u	9.0%	2.1%
CCc1ccc(/C=N/NC(=S)NCCc2ccccc2)cc1	-7.7	15.4%	7.6%	22.4µM*	-0.6%	-3.1%
SMILES	LDHA block	A549 viability	Nrf2 block	12-LOX inh	Nrf2 ARE act	mIDH1 inhibitor
CCCCCCCC(=O)Nc1c(C)cc(C)cc1C	11.2	x	x	11.8%	x	x
COc1ccc(-c2cc(C)no2)cc1S(=O)(=O)Nc1cccc(C)c1	-10.2	-22.9%	23.1µM*	-11.7%	-0.2%	-7.0%
S=c1[nH]nc(-c2ccco2)n1/N=C/c1cccc(Cl)c1	-11.2	3.4%	-3.1%	-9.7%	12.6µM*	0.9%
COC(=O)c1c(C)[nH]c(C(=O)OCC(=O)c2c(N)n(CC(C)C)c(=O)n(C)c2=O)c1C	-1.7	-14.0%	14.6µM*	-33.9%	5.1%	-3.9%
CCCCn1nc2cc(C(=O)NCc3cc(C(F)(F)F)cc(C(F)(F)F)c3)ccc2c1OCC	-2.9	-6.1%	18.4µM*	8.0%	-0.5%	8.0%
FC(F)(F)c1cccc(-n2c(-c3ccc(Br)cc3)c[n+]3c2CCc2ccccc2-3)c1	10.1	x	x	u	x	x
CC(C)C[C@H](NC(=O)c1ccc2nc(-n3cccc3)sc2c1)C(=O)NCc1cccnc1	-17.9	x	x	11.7%	x	x
O=S1(=O)CCN(C2CCCCC2)c2c(F)nc(N3CCCCC3)c(F)c21	14.3	x	x	u	x	x
CCN(CC)S(=O)(=O)c1cc(-c2n[nH]c(=O)c3ccccc23)ccc1C	-33.2*	x	x	50.6%	x	x
COC(=O)C1=C(C)N(C)C(=O)NC1c1cccc(Cl)c1Cl (stereo not drawn)	6.3	x	x	0.0%	x	x
O=C(/C=C/c1ccccc1[N+](=O)[O-])c1ccccc1Br	-7.2	u	16.4µM*	-12.6%	-3.7%	0.0%
CCOC(=O)C1CCCN(C(=O)CC(c2cccc([N+](=O)[O-])c2)c2c[nH]c3c(CC)cccc23)C1 (stereo not drawn)	x	x	x	-4.9%	x	x
O=C(/C=C/c1ccco1)NC(=S)Nc1cccc([N+](=O)[O-])c1	6.8	u	-35.5%	39.8µM*	9.3%	8.3%
COc1ccc(C(=O)N2CCN(c3ccccc3)CC2)cc1S(=O)(=O)N1CCCC1	-6.0	9.5%	2.2%	u	2.8%	1.2%
Clc1ccc(N2CCN(c3ccnc(Cl)n3)CC2)cc1	2.3	-6.9%	16.4µM*	-8.4%	0.3%	4.4%

Bioassay records as filed in PubChem BioAssay.
